PubChem BioAssay AID1159580 (chemical genetic matrix, 2015)
Several values for one entry are separate records, joined by “and”; a condition that tells them apart may be missing. Identical values can stand only once. The campaign covered roughly 5,500 compounds. About 2,000 (36%) were called active. Not shown: some 18% with an inconclusive outcome. Rule as the data show it: active = normalized growth mostly below about 0.91 (no sharp cut-off); inconclusive = no clear call, values can overlap the other calls; inactive = mostly above about 0.92. This is one part of the list.

Assay: chemical genetic growth profiling, strain panel (AID 1159580);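 also: tested at 20 µM; growth read once vehicle control cultures reached saturation at 30 °C; 1 = growth at the plate median or of vehicle wells; lower values mean less growth of the strain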
Conditions: S. cerevisiae deletion strains, growth OD

Measured: normalized growth

Cn1c(=O)c2[nH]c(C3CCCC3)nc2n(C)c1=O
inactive: locus YAL013W, strain DEP1, hits give low values 1.01 | locus YAL021C, strain ccr4, hits give low values 0.989 | locus YAL026C, strain drs2, hits give low values 0.997 | locus YAL030W, strain snc1, hits give low values 0.99 | locus YAL040C, strain CLN3, hits give low values 0.977 | locus YBL061C, strain skt5, hits give low values 0.996 | locus YBR009C, strain hhf1, hits give low values 0.99 | locus YBR021W, strain FUR4, hits give low values 1.02 | locus YBR023C, strain chs3, hits give low values 0.996 | locus YBR171W, strain sec66, hits give low values 1.01 | locus YBR229C, strain ROT2, hits give low values 1.01 | locus YBR231C, strain swc5, hits give low values 0.997 | locus YBR279W, strain paf1, hits give low values 0.992 | locus YCL011C, strain gbp2, hits give low values 0.999 | locus YCL016C, strain dcc1, hits give low values 0.992 | locus YCL029C, strain bik1, hits give low values 0.994 | locus YCL061C, strain MRC1 (second series), hits give low values 0.985 | locus YCL061C, strain MRC1, hits give low values 0.993 | locus YCL069W, strain vba3, hits give low values 0.992 | locus YCR088W, strain abp1, hits give low values 1 | locus YDL005C, strain med2, hits give low values 0.982 | locus YDL035C, strain GPR1, hits give low values 1.01 | locus YDL040C, strain nat1, hits give low values 0.998 | locus YDL074C, strain BRE1, hits give low values 1.03 | locus YDL101C, strain DUN1, hits give low values 1.02 | locus YDL134C, strain PPH21, hits give low values 1.01 | locus YDL185W, strain tfp1, hits give low values 1.01 | locus YDL192W, strain arf1, hits give low values 1 | locus YDR001C, strain nth1, hits give low values 1 | locus YDR069C, strain doa4, hits give low values 0.979 | locus YDR101C, strain arx1, hits give low values 0.985 | locus YDR137W, strain rgp1, hits give low values 1 | locus YDR150W, strain NUM1, hits give low values 1.02 and 0.999 | locus YDR159W, strain sac3, hits give low values 0.989 | locus YDR162C, strain NBP2, hits give low values 1.02 | locus YDR195W, strain ref2 0.944 | locus YDR297W, strain sur2, hits give low values 0.991 | locus YDR318W, strain mcm21, hits give low values 0.986 | locus YDR334W, strain swr1, hits give low values 0.997 | locus YDR335W, strain msn5, hits give low values 0.995 | locus YDR363W, strain ESC2, hits give low values 1.03 | locus YDR388W, hits give low values 0.995 | locus YDR392W, strain spt3, hits give low values 0.85 | locus YDR502C, strain sam2, hits give low values 1.01 | locus YEL003W, strain gim4, hits give low values 1 | locus YEL037C, strain rad23, hits give low values 1 | locus YEL061C, strain CIN8 (second series), hits give low values 1.01 | locus YEL061C, strain CIN8, hits give low values 1.01 | locus YER002W, strain NOP16, hits give low values 0.944 | locus YER015W, strain faa2, hits give low values 0.994 | locus YER016W, strain bim1, hits give low values 0.99 | locus YER110C, hits give low values 0.991 | locus YER111C, strain swi4, hits give low values 0.998 | locus YER155C, strain BEM2 (second series), hits give low values 0.961 | locus YER155C, strain BEM2, hits give low values 1.01 | locus YER167W, strain BCK2, hits give low values 1.01 | locus YFR010W, strain ubp6, hits give low values 1 | locus YGL078C, strain dbp3, hits give low values 1 | locus YGL086W, strain mad1, hits give low values 0.997 | locus YGL167C, strain pmr1, hits give low values 0.984 | locus YGL173C, strain kem1, hits give low values 0.997 | locus YGL227W, strain vid30, hits give low values 0.991 | locus YGL240W, strain doc1, hits give low values 0.981 | locus YGL248W, strain PDE1, hits give low values 1.02 | locus YGL253W, strain hxk2, hits give low values 1.01 | locus YGR078C, strain PAC10, hits give low values 1.01 | locus YGR135W, strain pre9, hits give low values 0.982 | locus YGR229C, strain SMI1, hits give low values 1.02 and 1.04 | locus YGR252W, strain gcn5, hits give low values 0.904 | locus YHR013C, strain ard1, hits give low values 0.953 | locus YHR027C, strain rpn1, hits give low values 0.991 | locus YHR030C, strain SLT2, hits give low values 1.01 and 0.978 | locus YHR079C, strain IRE1 (second series), hits give low values 0.994 | locus YHR079C, strain IRE1, hits give low values 0.991 | locus YHR094C, strain hxt1, hits give low values 1 | locus YHR129C, strain ARP1, hits give low values 1.01 | locus YHR142W, strain chs7, hits give low values 1 | locus YHR200W, strain rpn10, hits give low values 1.01 | locus YIL066C, strain RNR3, hits give low values 1 | locus YIL073C, strain SPO22, hits give low values 1 | locus YIL125W, strain kgd1, hits give low values 0.995 | locus YIR030C, strain dcg1, hits give low values 1 | locus YJL092W, strain hpr5, hits give low values 1.01 | locus YJL095W, strain BCK1 (second series), hits give low values 0.992 | locus YJL095W, strain BCK1, hits give low values 1 and 0.974 | locus YJL115W, strain asf1, hits give low values 0.987 | locus YJL129C, strain trk1, hits give low values 0.974 | locus YJL134W, strain LCB3, hits give low values 1.01 | locus YJL154C, strain vps35, hits give low values 0.995 | locus YJL164C, strain tpk1, hits give low values 0.987 | locus YJL166W, strain qcr8, hits give low values 0.984 | locus YJL168C, strain set2, hits give low values 1 | locus YJL187C, strain SWE1 (second series), hits give low values 1.01 | locus YJL187C, strain SWE1, hits give low values 0.99 | locus YJR043C, strain POL32, hits give low values 0.992 | locus YJR066W, strain TOR1, hits give low values 0.96
